# Screening data: PubChem BioAssay, National Center for Advancing Translational Sciences (NCATS)
# Pf growth 96h – P. falciparum growth inhibition at 96 hour, primary screen for plastid delayed-death inhibitors; P. falciparum luciferase reporter growth, 96 h; Potency, µM (top dose mostly 28.7 µM), inactives show top-dose activity change, negative = inhibition, usual class: inhibitors; actives 6.9% (n = 320,000); AID 504834; active = well fitted inhibition curve with a large enough effect; inconclusive = small, poorly fitted or top-dose-only effect, or another doubt; inactive = no such curve, though single readings can be large or run the other way; also: potency is read from the fitted curve at half-maximal effect; % is scaled to controls: 0 for no effect and ±100 for the full control effect
#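 P. falciparum expressing integrated firefly luciferase, in erythrocytes at 2% hematocrit, 0.05% parasitemia, incubated with compounds 96 h at 37 C, 5% CO2. Growth inhibition read as loss of luminescence; two-generation exposure targets delayed-death apicoplast inhibitors.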
# Cycloheximide cs – affects cycloheximide protein synthesis inhibition readout, counter-screen | cell reporter, cycloheximide protein synthesis inhibition counterscreen | max response, % | actives 12% (n = 300,000) | AID 2314; in the data active = max response mostly above about 13%, no sharp cut-off; inactive = mostly below about 14%; also: read at 38.3 µM for the half of the compounds with a filed dose; 0% is about no effect
# SARS PLpro yeast – blocks SARS-CoV papain-like protease in a yeast assay | S. cerevisiae expressing SARS-CoV PLpro, growth rescue | Potency, µM (doses to about 32.9 µM), for inactives: at the top dose activity, positive = growth rescue, usual class: activators | actives 0.19% (n = 330,000); also: potency is read from the fitted curve at half-maximal effect; 0% is about no effect; nearly all actives have a fitted effect of over 55% in size
# NS1 inh – blocks influenza NS1 protein function. AID 2326. actives 0.4% (n = 270,000). Potency, µM (titrated, usually from 46.1 µM), for the others: at the top dose activity, positive = more growth; also: potency is read from the fitted curve at half-maximal effect; actives are rising curves; nearly all actives have a fitted effect of over 50% in size
#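 In this qHTS, NS1 from influenza A is expressed in budding yeast, where it slows growth. Cells are switched from glucose to 2% galactose medium (pH 6.0, -URA), treated with compound, and growth recovery is read at OD600.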
# Pf growth 48h – P. falciparum growth inhibition at 48 hours (one generation); actives 5.9% (n = 310,000); Potency, µM (highest dose often 28.7 µM), for the others: at the highest dose activity change, negative = inhibition, actives largely listed as inhibitors; P. falciparum luciferase growth in erythrocytes, 48 h; active = well fitted inhibition curve with a large enough effect; inconclusive = small, poorly fitted or top-dose-only effect, or another doubt; inactive = no such curve, though single readings can be large or run the other way; also: potency is read from the fitted curve at half-maximal effect; % is scaled to controls: 0 for no effect and ±100 for the full control effect
#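 Luciferase-expressing P. falciparum in infected erythrocytes (2% hematocrit, 0.1% parasitemia final) in RPMI 1640/0.5% Albumax were exposed to compound for 48 hours at 37 C, 5% CO2; growth read as luminescence.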
# Shiga toxin inh – blocks Shiga toxin action in Vero cells | Vero cells, Shiga toxin protein synthesis inhibition reporter | inhibition, % at 38.7 µM | actives 9.2% (n = 290,000) | AID 2315; in the data active = inhibition mostly above about 28%, no sharp cut-off; inactive = mostly below about 43%; also: 0% is about no effect
# Starred values were filed as active, the others as inactive; ? = inconclusive; nt = not tested or not shown. Rows were chosen to be rich in hits. Some 21% of all compounds tested hit in one or more screens of this group. Unless noted, calls follow the shape of the full dose curve.
SMILES,Pf growth 96h,Cycloheximide cs,SARS PLpro yeast,NS1 inh,Pf growth 48h,Shiga toxin inh
Cc1ccc(C(=O)OCC(=O)NCc2cccc(Cl)c2)cc1S(=O)(=O)N1CCCCC1,-20%,nt,4%,nt,?,nt
CC1CN(C)CCC1OC(=O)c1ccccc1 (centres undefined),2.1µM*,1,1%,12%,10%,-8
COc1ccc(NC(=O)C2C3C=CC(C3)C2C(=O)O)cc1 (centres undefined),20%,0,0%,8%,7%,20
Cc1cccc(NC(=O)COC(=O)CCc2c[nH]c3ccccc23)c1C,?,nt,-3%,nt,13µM*,nt
COc1ccc(C(c2nnnn2Cc2ccc(F)cc2)N2CCN(c3ccc(OC)cc3)CC2)cc1 (centres undefined),50%,-1,-14%,-30%,10µM*,-6
CCOC(=O)Nc1ccc2c(C)cc(=O)oc2c1,?,30*,?,?,160%,60*
Cc1nc(SCC(=O)Nc2ccc(OCc3ccccc3)cc2)n[nH]1,32%,24*,0%,3%,16%,58*
O=C(Nc1ccc(N2CCCC2)cc1)c1cccc(Cl)c1,-14%,25*,-2%,3%,92%,52*
CCSc1nnc(-c2cccnc2)n1-c1ccc(C)c(Cl)c1,4.7µM*,-3,0%,-2%,nt,-20
CC[N+](CC)(CC)CCCCOc1ccc2c(c1)C(=O)c1cc(OCCCC[N+](CC)(CC)CC)ccc1-2,?,0,-1%,-2%,0.066µM*,22
Cc1ccc(C(=O)Nc2ncc(Cc3ccccc3)s2)o1,-1%,42*,-7%,-14%,376%,80*
COc1cc2c(cc1OC)CN(C(=O)c1ccc(Cl)c(S(=O)(=O)N3CCCC3)c1)CC2,nt,nt,0%,nt,nt,nt
Cc1ccc(NC(=O)c2ccc(CSc3nnc(C)s3)cc2)c(C)c1,124%,43*,-11%,6%,49%,97*
CN(CC(=O)NCc1ccccc1Cl)S(=O)(=O)c1cccs1,8%,15*,1%,16%,-5%,30
CN1CCN(CCCN2c3ccccc3Sc3ccccc32)CC1,nt,-2,nt,nt,nt,-12
C#CCCc1cocc1/C=[N+](\[O-])c1ccc(C(=O)OCC)cc1,?,nt,-24%,nt,?,nt
C/C(=N\NC(=O)c1ccc(Cn2cc(Br)cn2)o1)c1cccc(NC(=O)C(C)C)c1,12µM*,20*,5%,4%,-15%,9
Cc1cc(NC(=O)c2cc(-c3ccccc3)on2)no1,44%,-4,-2%,-2%,53%,-11
O=C(COc1ccc2ccccc2c1)Nc1ccc(S(=O)(=O)N2CCCCCC2)cc1,?,-5,-2%,4%,12µM*,10
Cc1ccc2cc(C(c3nnnn3CC3CCCO3)N3CCCC4(CCCCC4)C3)c(=O)[nH]c2c1 (centres undefined),nt,nt,nt,-12%,nt,nt
O=C(c1ccc(OC2CCN(CCO)CC2)cc1)N1CCCC1,-23%,-1,-1%,7%,-1%,-9
Cc1cc(C(=O)NC2CC(C)(C)Cc3c2cnn3-c2cccc(F)c2)n(C)n1 (centres undefined),9.3µM*,14,0%,-4%,?,18
NC(=O)c1ccc2c(c1)OCCO2,0%,-3,1%,-11%,3%,-14
Cc1cccc(NC(=O)c2c(C)nc3ccccn23)c1,-17%,29*,-3%,-6%,95%,80*
Cc1cccc(-n2nc(CC#N)c(C#N)c2N)c1,14%,0,5%,nt,19%,-9
SMILES,Pf growth 96h,Cycloheximide cs,SARS PLpro yeast,NS1 inh,Pf growth 48h,Shiga toxin inh
COc1ccc(/C=C(/NC(=O)c2ccccc2Cl)C(=O)NCCCC(=O)O)cc1,0%,-2,0%,6%,4%,-7
COc1ccc2c([N+](=O)[O-])c(Cl)[nH]c2c1,-17%,2,-1%,nt,10%,-19
COC(=O)c1ccc(CNC(=O)CNC(=O)c2sc3ccccc3c2Cl)cc1,7%,nt,-4%,nt,?,nt
Nc1ccc(/C=C/c2ccc3ncccc3c2)cc1,-57%,38*,-3%,16%,133%,85*
COc1ccc(-c2cc(-c3cccs3)c(C#N)c(SCC(=O)NCc3ccccc3OC)n2)cc1,10µM*,-1,4%,-6%,2.3µM*,12
COc1ccc(C(=O)CC(=O)C(=O)Nc2ccc(Cl)cc2)cc1,26%,14*,1%,2%,nt,37
Cc1cccc(NC(=O)c2c(F)c(F)c(F)c(F)c2F)c1,?,1,-10%,3%,nt,18
COC(=O)C1=C(c2ccc(F)cc2OCc2ccccc2)C[C@@H]2CC[C@H]1N2C(=O)NCCNC(C)=O,?,nt,-4%,nt,?,nt
COc1ccc(C(C(=O)NCC2CCCO2)N(Cc2cccs2)C(=O)c2snc(C(N)=O)c2N)cc1 (centres undefined),?,-4,7%,-5%,?,6
CC(/C=C/c1ccccc1)=N\Nc1nc(-c2ccccc2)cs1,?,2,-3%,22%,?,12
Oc1ccccc1-c1nc2ccccc2nc1-c1ccccc1,?,-2,-1%,-1%,15µM*,-1
CC(=O)c1cc(C(C)=O)c(C)nc1C,1.9µM*,15,-4%,nt,5%,-9
O=C(CSc1nnc(CNc2ccc(F)cc2)n1Cc1ccccc1)NCc1ccco1,?,-3,2%,-4%,?,9
OCC(O)CS (centres undefined),15%,nt,nt,nt,2%,nt
Cc1ccc(S(=O)(=O)N(C)C)cc1NC(=O)C(C)N(C)Cc1sccc1C (centres undefined),-23%,5,2%,1%,?,-4
CC1=C(C#N)C(Nc2ccc(C)cn2)(C(F)(F)F)C(=O)N1 (centres undefined),-5%,-4,6%,-14%,nt,-16
CC(C)CC1Nc2ncnc(N3CCN(c4ccccn4)CC3)c2N(Cc2ccc(Br)cc2)C1=O (centres undefined),8.3µM*,nt,3%,nt,7.4µM*,nt
O=C(/C=C/c1ccccc1)CC(=O)c1ccccc1O,?,25*,0%,5%,8%,27*
O=C1c2ccccc2C(=O)N1OCc1c(F)cccc1Cl,33%,22*,0%,-4%,26%,17
Cc1ccc(SCCSc2nc(C)cc(=O)[nH]2)cc1,-14%,40*,-1%,4%,-2%,nt
